Compounds with a hit are over-represented: about 1.2% of the library has one in this group of screens.
RGS16-Gao HTS: RGS16-Galphao interaction regulator (human) | O15492+P09471 | bead-based flow cytometry RGS16-Galphao binding, fluorescence; actives lie on both sides | binding response (% of control), % at 10 µM | 0.38% of 220,000 active | AID 1441;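 also: Galphao activated by GDP with aluminum fluoride before binding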
GSH fluor: GSH bead compound fluorescence profile; GSH beads flow cytometry, compound fluorescence 488/530 nm; stronger effect = higher value; fluorescence (KMESF) at 10 µM; 0.25% of 190,000 active; in the data active = fluorescence above about 89;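 also: glutathione beads carrying GST-tagged Bcl family fusion proteins plus one bare bead set; values are compound well signal with DMSO vehicle wells as background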
RGS8-Gao reg: regulators of human RGS8-Galphao interaction; multiplexed bead flow cytometry, RGS8-Galphao binding; actives lie on both sides; response (percent of control binding), % at 10 µM; 0.34% of 220,000 active; in the data active = response below about 60% or above about 140%; inactive = in between;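 also: Galphao activated as the GDP aluminium fluoride complex binding bead-coupled RGS8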
RGS4-Gao reg: human RGS4-Galphao interaction regulation; Multiplexed bead flow cytometry, RGS4-Galphao binding; actives lie on both sides; binding response (% of control), % at 10 µM; P09471; 0.33% of 220,000 active; in the data active = binding response below about 49% or above about 150%; inactive = in between;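 also: fluorescent Galphao activated with aluminum fluoride binding bead-coupled RGS4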
RGS7-Gao reg: regulators of human RGS7-Galphao interaction; binding response (% of control), % at 10 µM; 0.35% of 220,000 active; Multiplexed bead flow cytometry, RGS7-Galphao binding; actives lie on both sides; P09471; in the data active = binding response below about 49% or above about 150%;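 also: fluorescent Galphao held in activated GDP-AlF4 state binding bead-coupled RGS7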
Avidin bead fluor: compound fluoresces at 488/530 nm on avidin beads; compound fluorescence 488/530 nm, flow cytometry; stronger effect = higher value; fluorescence (KMESF) at 10 µM; 0.38% of 220,000 active; AID 1775; in the data active = fluorescence above about 47
RGS4-Gao HTS: modulates binding between human RGS4 and Galphao; 99% of 1,600 active; multiplexed bead flow cytometry, RGS–Galpha-o binding; AID 1504; shares compounds with RGS16-Gao HTS; RGS4–Galpha-o binding response, % at 10 µM;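 also: fluorescently labeled Galpha-o bound to GDP with aluminium fluoride binding biotinylated RGS beads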
Avidin counter: interferes with biotinylated probe binding to avidin beads; shares compounds with RGS16-Gao HTS; streptavidin beads, fluorescein-biotin binding, flow cytometry; inhibition, % at 10 µM; 1,700 tested, under 10 active; AID 1783;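 active = inhibition above 50%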;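 also: median green fluorescence of gated singlet beads compared with DMSO control wells; 0% = DMSO wells and 100% = complete loss of bead fluorescence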
RGS8-Gao confirm: confirmation of regulators of human RGS8-Galphao interaction; shares compounds with RGS16-Gao HTS; bead-based flow cytometry RGS8-Galphao binding, fluorescence; actives lie on both sides; binding response (% of control), % at 10 µM; 3% of 1,700 active; AID 1836; in the data active = binding response below about 72% or above about 130%; inactive = in between;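 also: Galphao activated as GDP AlF4 complex before binding bead RGS8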
RGS7-Gao single: RGS7-Galphao interaction regulation, single point confirmation; response (percent of control binding), % at 10 µM; bead-based flow cytometry RGS7-Galphao binding; actives lie on both sides; AID 1837; shares compounds with RGS16-Gao HTS; 7.8% of 1,700 active; in the data active = response below about 75% or above about 130%; inactive = in between;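 also: fluorescent Galphao activated with GDP and aluminum fluoride binding bead-coupled RGS7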
RGS16-Gao conf: confirmation of regulators of human RGS16-Galphao interaction | shares compounds with RGS16-Gao HTS | bead-based flow cytometry, RGS16-Galphao binding; actives lie on both sides | response (% of control binding), % at 10 µM | 4% of 1,700 active; in the data active = response below about 74% or above about 130%; inactive = in between;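 also: Galphao activated as the GDP aluminium fluoride complex binding bead-coupled RGS16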
RGS4-Gao single: RGS4-Galphao interaction regulation, single point confirmation; shares compounds with RGS16-Gao HTS; RGS4-Galphao binding, multiplexed bead flow cytometry; actives lie on both sides; binding response (% of control), % at 10 µM; 4% of 1,700 active; AID 1840; in the data active = binding response below about 74% or above about 130%; inactive = in between
RGS19-Gao single: RGS19-Galphao interaction regulation, single point confirmation; 5% of 1,700 active; response (percent of control binding), % at 10 µM; bead-based flow cytometry RGS19-Galphao binding; actives lie on both sides; AID 1841; shares compounds with RGS16-Gao HTS; in the data active = response below about 50% or above about 160%; inactive = in between;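 also: 100% = no compound control and 0% = blank background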
Target sequence (P09471 whole entry, looked up): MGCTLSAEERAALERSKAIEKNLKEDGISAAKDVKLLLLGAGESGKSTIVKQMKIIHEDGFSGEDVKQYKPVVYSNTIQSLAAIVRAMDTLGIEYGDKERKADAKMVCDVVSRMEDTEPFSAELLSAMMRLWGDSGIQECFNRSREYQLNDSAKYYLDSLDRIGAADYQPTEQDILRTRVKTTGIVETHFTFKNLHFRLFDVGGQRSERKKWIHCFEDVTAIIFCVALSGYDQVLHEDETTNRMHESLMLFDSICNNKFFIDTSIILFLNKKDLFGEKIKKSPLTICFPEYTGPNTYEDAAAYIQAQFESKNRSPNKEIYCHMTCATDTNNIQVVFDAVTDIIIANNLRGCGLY
Target sequence (P49795 whole entry, looked up): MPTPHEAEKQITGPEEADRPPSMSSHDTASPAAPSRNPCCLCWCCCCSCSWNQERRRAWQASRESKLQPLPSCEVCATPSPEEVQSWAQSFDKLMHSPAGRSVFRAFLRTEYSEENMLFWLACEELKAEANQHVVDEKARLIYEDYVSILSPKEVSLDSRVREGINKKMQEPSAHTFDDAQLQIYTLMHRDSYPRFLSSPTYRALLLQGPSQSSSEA
The depositor's hits bear a star; [ ] = remark or other dose. Unless noted, no rule for the calls is given here.

For O=C(c1cc2c(s1)-c1ccccc1S(=O)(=O)C2)N1CCN(Cc2ccccc2)CC1 the results were RGS16-Gao HTS 107, GSH fluor 19, RGS8-Gao reg 93, RGS4-Gao reg 132, RGS7-Gao reg 276*[activator], Avidin bead fluor 151*, RGS4-Gao HTS 132*, Avidin counter 0, RGS8-Gao confirm 101, RGS7-Gao single 97, RGS16-Gao conf 103, RGS4-Gao single 101 and RGS19-Gao single 101.
CCOc1ccc(NC(=O)Cn2sc3nc(C)cc(C)c3c2=O)cc1 was read as RGS16-Gao HTS 41, RGS8-Gao reg 82, RGS4-Gao reg 98, RGS7-Gao reg inconclusive and Avidin bead fluor 3.
COc1cc2[nH]c(=S)n(C3CCCC3)c(=O)c2cc1OC was read as RGS16-Gao HTS 182*[activator], GSH fluor 41, RGS8-Gao reg 117, RGS4-Gao reg 99, RGS7-Gao reg 108, Avidin bead fluor 4, RGS4-Gao HTS 99*, Avidin counter 3, RGS8-Gao confirm 104, RGS7-Gao single 104, RGS16-Gao conf 102, RGS4-Gao single 103 and RGS19-Gao single 116.
For COc1ccc(-n2c(C)cc(/C=C3/SC(=S)N(C)C3=O)c2C)cc1 the results were RGS16-Gao HTS -2.3*, GSH fluor 24, RGS8-Gao reg 2.9*, RGS4-Gao reg -20*, RGS7-Gao reg -5.5*, Avidin bead fluor -3, Avidin counter 3, RGS8-Gao confirm 99, RGS7-Gao single 104, RGS16-Gao conf 98, RGS4-Gao single 98 and RGS19-Gao single 103.
For Cc1ccc(NC(=S)N/N=C2/CCCCc3ccccc32)cc1 the results were RGS16-Gao HTS 102, RGS8-Gao reg 99, RGS4-Gao reg 106, RGS7-Gao reg inconclusive and Avidin bead fluor 9.
`COc1ccc(-n2c(N)c(C(=O)Nc3c(C)n(C)n(-c4ccccc4)c3=O)c3nc4ccccc4nc32)cc1` gave RGS16-Gao HTS 288*[activator], RGS8-Gao reg 141*[activator], RGS4-Gao reg 315*[activator], RGS7-Gao reg inconclusive, Avidin bead fluor 116*, Avidin counter 0, RGS8-Gao confirm 102, RGS7-Gao single 105, RGS16-Gao conf 101, RGS4-Gao single 102 and RGS19-Gao single 100.
Cc1c(C(=O)N/N=C/c2ccc(N(C)C)cc2)[nH]c2ccc(Cl)cc12 was read as RGS16-Gao HTS 23*, GSH fluor 9, RGS8-Gao reg 66, RGS4-Gao reg 94, RGS7-Gao reg 95, Avidin bead fluor 4, RGS4-Gao HTS 94*, Avidin counter -1, RGS8-Gao confirm 98, RGS7-Gao single 95, RGS16-Gao conf 99, RGS4-Gao single 100 and RGS19-Gao single 82.

Screens as filed in PubChem BioAssay.
